Measured values from the supplement of paper PMC10811239.

Assays:
[1] = test system: LEGO organoid PTCC (PTEN-/-; TP53-/-; CDKN2A-/-; CDKN2B-/-); experiment: bioluminescence (viable cell) signal fold change after vs before treatment, normalised to DMSO (ratio); higher = more tumour cell growth / less inhibition; conditions: 10 µM; treatment time 6 days
Method: (§1)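 Luc2-labelled iPSC-derived glioblastoma-like organoids (LEGOs, genotypes PT = PTEN-/-;TP53-/-, PTCC = plus CDKN2A/B-/-, PTN = plus NF1-/-) were treated with 10 uM drug for 6 days (applied every other day) at 37 C. Bioluminescence imaging was done before treatment and 2 days after the last dose. BLI signals were normalised to the DMSO control on the same day and then to the pre-treatment signal (N=3).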

[2] = test system: LEGO organoid PTN (PTEN-/-; TP53-/-; NF1-/-); experiment: as above; conditions: 10 µM; treatment time 6 days
Method: as §1

Structure (SMILES)	bioluminescence [1]	bioluminescence [2]
CS(=O)(=O)CCNCc1ccc(-c2ccc3ncnc(Nc4ccc(OCc5cccc(F)c5)c(Cl)c4)c3c2)o1.Cc1ccc(S(=O)(=O)O)cc1.Cc1ccc(S(=O)(=O)O)cc1 [Lapatinib Ditosylate]	1.03	0.778
Cl.N=C(N)NC(=O)Cc1c(Cl)cccc1Cl [Guanfacine hydrochloride]	1.24	0.496
Cl.N=C1CCCN1Cc1[nH]c(=O)[nH]c(=O)c1Cl [Tipiracil hydrochloride]	1.21	0.848
CC(C)NCC(O)COc1cccc2ccccc12.Cl (stereo not given) [Propranolol hydrochloride]	0.672	1.25
C[C@@H](O[C@H]1OCCN(Cc2nc(=O)[nH][nH]2)[C@H]1c1ccc(F)cc1)c1cc(C(F)(F)F)cc(C(F)(F)F)c1 [Aprepitant]	0.644	1.21
Cl.OC(CCN1CCCCC1)(c1ccccc1)C1CCCCC1 (racemic) [DL-trihexyphenidyl hydrochloride]	0.966	0.496
C=CC(=O)Nc1cc(Nc2nccc(-c3cn(C)c4ccccc34)n2)c(OC)cc1N(C)CCN(C)C [Osimertinib]	0.0861	0.0227
C#Cc1cccc(Nc2ncnc3cc(OCCOC)c(OCCOC)cc23)c1.Cl [Erlotinib hydrochloride]	1.66	2.02
COc1cc2ncnc(Nc3ccc(F)c(Cl)c3)c2cc1NC(=O)/C=C/CN1CCCCC1 [Dacomitinib]	0.0502	0
C[C@@H](Oc1cc(-c2cnn(C3CCNCC3)c2)cnc1N)c1c(Cl)ccc(F)c1Cl [Crizotinib]	0.43	0.303
CC1=NN(c2ccccc2)C(=O)C1 [Edaravone]	0.508	1.12
CCN(CC)C(=O)[C@@]1(c2ccccc2)C[C@H]1CN.Cl [Milnacipran ((1S-cis) hydrochloride)]	2.09	0.808
CNCC[C@@H](Oc1ccccc1C)c1ccccc1.Cl [Atomoxetine hydrochloride]	1.04	1.97
CN(C/C=C/C#CC(C)(C)C)Cc1cccc2ccccc12 [Terbinafine]	1.04	2.32
C[C@@](Cc1ccc(O)c(O)c1)(NN)C(=O)O.O [Carbidopa Hydrate]	0.96	1.55
Nc1nc(NC2CC2)c2ncn([C@H]3C=C[C@@H](CO)C3)c2n1 [Abacavir]	1.46	3.33
CN(C)CCC=C1c2ccccc2COc2ccccc21.Cl [Doxepin hydrochloride]	1.05	0.742
C[C@]12C=CC(=O)C=C1CC[C@@H]1[C@@H]2[C@@H](O)C[C@@]2(C)[C@H]1CC[C@]2(O)C(=O)CO [Prednisolone]	1.29	1.71
CCc1cccc2c3c([nH]c12)C(CC)(CC(=O)O)OCC3 (stereo not given) [Etodolac]	0.917	1.19
CO[C@@H]1[C@H](N(C)C(=O)c2ccccc2)C[C@H]2O[C@]1(C)n1c3ccccc3c3c4c(c5c6ccccc6n2c5c31)C(=O)NC4 [Midostaurin]	1.65	0.647
C[N+](C)(C)CCO.[Cl-] [Choline chloride]	0.614	2.09
Nc1ccn([C@@H]2CS[C@H](CO)O2)c(=O)n1 [Lamivudine]	0.674	1.2
CS(=O)(=O)O.Cc1ccc(NC(=O)c2ccc(CN3CCN(C)CC3)cc2)cc1Nc1nccc(-c2cccnc2)n1 [Imatinib Mesylate]	1.35	2.11
C[C@@H](c1ncncc1F)[C@](O)(Cn1cncn1)c1ccc(F)cc1F [Voriconazole]	0.587	1.46
Cc1cn([C@H]2C[C@H](N=[N+]=[N-])[C@@H](CO)O2)c(=O)[nH]c1=O [Zidovudine]	1.35	3.76
CCCCCCCCc1ccc(CCC(N)(CO)CO)cc1.Cl [Fingolimod hydrochloride]	1.07	0.473
CC(=O)N[C@@H](CS)C(=O)O [Acetylcysteine]	1.21	3.17
CN(C)CC(c1ccc(O)cc1)C1(O)CCCCC1.O=C(O)CCC(=O)O (stereo not given) [Desvenlafaxine succinate hydrate]	0.582	0.536
Cl.O=c1n(CCCN2CCN(c3cccc(Cl)c3)CC2)nc2ccccn12 [Trazodone hydrochloride]	2.62	0.985
Cl.O=C1CN2Cc3c(ccc(Cl)c3Cl)NC2=N1 [Anagrelide hydrochloride]	0.834	1
